Experimental data taken from PubChem BioAssay AID651593 (National Center for Advancing Translational Sciences (NCATS), 2012).
In all, about 1,100 compounds went through this assay and about 860 (78%) were called active. Roughly 19% stayed inconclusive and do not appear here. The call rests on the fitted dose curve; in most records, active means well fitted activation curve with a large enough effect; inconclusive means small, poorly fitted or top-dose-only effect; inactive means flat fitted curve, though single readings scatter. The set was probably picked from earlier hits. This is one part of the list.

Assay: qHTS of Nrf2 Activators: Hit Validation in Primary Assay; further: nearly all actives have a fitted effect of over 70% in size
Details: Nrf2/ARE reporter cell assay; Potency: activation; series mostly up to 46.1 µM
In short: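 Luminescence from Steady-Glo lysis reagent, read after 30 min, reported ARE-luciferase activity in AREc32_fluc stable cells. Compounds were tested at several concentrations, incubated 24 h at 37 °C with 5% CO2 following overnight seeding.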
Potency means the concentration at half of the fitted maximal effect.

Potency, active:
Cc1cc(=O)n2nc(-c3ccccc3)sc2c1C#N 4.11 µM
Cc1cc(O)cc2c1C(=O)/C(=C/c1ccco1)O2 1.84 µM
Cc1ccc2nc(N(CCN(C)C)C(=O)/C=C/c3cccs3)sc2c1 4.61 µM
CC(C)Nc1ccc(-c2nc(-c3ccco3)no2)cc1[N+](=O)[O-] 2.31 µM
Oc1ccc(Br)cc1-c1cc(-c2ccco2)[nH]n1 3.66 µM
C#CCSc1nc(-c2ccccc2)cc(C(F)(F)F)c1C#N 11.6 µM
COc1ccc(Cl)cc1NC(=O)CCS(=O)(=O)c1cccc2nonc12 16.4 µM
COc1ccc(C)c2sc(NC(=O)CCS(=O)(=O)c3ccccc3)nc12 4.11 µM
O=C(c1ccc(S(=O)(=O)Cc2cc(F)ccc2F)c([N+](=O)[O-])c1)N1CCCC1 7.31 µM
CCOC(=O)c1c(NC(=O)/C=C/c2ccc(C)o2)sc(C)c1C 3.26 µM
COC(=O)C(=C/C=C/c1ccco1)C(=O)OC 9.2 µM
O=C(CSc1nnc2c(n1)[nH]c1ccccc12)NCc1ccco1 20.6 µM
O=[N+]([O-])c1cc(Cl)cc2c1nc(NCCO)c1ccccc12 10.3 µM
Cc1noc(C(=O)Nc2cc(Cl)ccc2O)c1Cl 2.91 µM
c1ccc(N2CC3COc4ccccc4C3=N2)cc1 (stereo not drawn) 2.59 µM
CCn1c(/C=C/c2ccccc2)nc2ccccc2c1=O 4.11 µM
O=[N+]([O-])c1cncc([N+](=O)[O-])c1Nc1cccc(O)c1 14.6 µM
Cc1nn2c(-c3ccccc3)nnc2c2ccccc12 4.11 µM
Cc1c(Cl)cccc1N=c1c([N+](=O)[O-])nn(-c2ccccc2)n1O 2.31 µM
Cc1c(C(=O)NCc2ccco2)oc2c(Cl)cccc12 1.46 µM
O=C1CC(c2ccco2)CC(O)=C1C=Nc1cc(Cl)ccc1O (stereo not drawn) 4.61 µM
COc1cc(NC(=S)Nc2ccccn2)c(OC)cc1Cl 5.17 µM
COc1ccc(Cl)cc1NC(=O)c1ccco1 4.61 µM
O=C(Nc1ccccc1C(=O)N/N=C/c1ccco1)c1ccccc1 2.31 µM
Cc1ccc(-c2cc(C(F)(F)F)c(C#N)c(SCCC#N)n2)o1 2.59 µM
Cc1noc(C)c1COc1ccccc1C(=O)NNC(=O)c1ccccc1F 3.66 µM
Cn1c(=O)n(CCc2ccccc2)c(=O)c2c1nc1n2CCN1Cc1ccco1 2.31 µM
Cc1cc(O)c(NC(=O)c2cc([N+](=O)[O-])ccc2Cl)cc1C 2.31 µM
COC(=O)c1cc(=O)nc(NN=Cc2ccco2)s1 0.58 µM
Cn1c(SCC(=O)N/N=C/C=C\c2ccco2)nc2ccccc21 2.59 µM
C(=N/n1c2ccccc2c2ccccc21)/c1ccco1 2.31 µM
O=C1C(=Cc2ccccc2[N+](=O)[O-])Cc2ccccc21 4.61 µM
CSc1ccc(-c2cc(=O)c3ccccc3o2)cc1 2.06 µM
Cc1ccc(-c2nc(NCc3ccco3)c3ccccc3n2)cc1 6.51 µM
c1ccc(-c2cc3c(-n4cccc4)ncnc3o2)cc1 2.06 µM
CCCc1c(C(=O)N/N=C/c2cccs2)nnn1-c1nonc1N 4.11 µM
Cc1cccc(NC(=O)Nc2ccccc2[N+](=O)[O-])n1 8.2 µM
CSc1nsc(SC)c1NC(=O)Nc1ccccn1 5.17 µM
COc1ccccc1NC(=O)c1cc(Cl)nc2ccccc12 5.17 µM
Oc1ccc(Cl)cc1N=Cc1sc2ccccc2c1Cl 6.51 µM
Cc1ccc(S(=O)(=O)c2nc(S(C)(=O)=O)sc2N2CCC(C)CC2)cc1 20.6 µM
O=C(Cn1ncc(Cl)c(Cl)c1=O)NC1CCS(=O)(=O)C1 (stereo not drawn) 6.51 µM
COc1ccc(Cl)cc1C(=O)O/N=C(\N)c1ccncc1 6.51 µM
COC(=O)c1ccccc1NC(=O)COc1ccccc1[N+](=O)[O-] 2.59 µM
CNc1ccccc(C(=O)/C=C/c2ccccc2OC)c1=O 20.6 µM
O=c1nc2c(-c3ccccc3F)n[nH]n2c2ccccc12 2.59 µM
CCNc1nc(NCC)nc(N(C)/N=C/c2ccco2)n1 2.59 µM
CC(=O)c1sc(Nc2ccccc2)nc1C 18.4 µM
CCn1c(/C=C/c2ccccc2[N+](=O)[O-])nc2ccccc2c1=O 3.66 µM
Cc1sc2ncnc(SCc3ccco3)c2c1C 2.91 µM
Fc1ccc(-c2nc3c4ccccc4ccn3c2Cc2ccccc2C(F)(F)F)cc1 7.31 µM
COc1cc(C=C(c2nc3ccccc3s2)c2nc3ccccc3s2)ccc1O 7.31 µM
COc1ccc(-c2nnc3c4ccccc4c(C)nn23)cc1 3.66 µM
COc1ccc(OC)c(/C=C2\SC(=S)N(Cc3cccnc3)C2=O)c1 5.17 µM
NS(=O)(=O)c1ccc(Sc2nc3ccccc3s2)c([N+](=O)[O-])c1 16.4 µM
O=C(Nc1ccc2c(c1)C(=O)NC2=O)c1cccc(C(F)(F)F)c1 2.06 µM
COc1ccc(NC(=O)c2ccc([N+](=O)[O-])s2)c([N+](=O)[O-])c1 9.2 µM
COc1cccc(C(=O)Nc2cc(Cl)c(O)c(Cl)c2)c1 5.17 µM
c1cncc(-c2nc(NCc3ccco3)c3ccccc3n2)c1 5.17 µM
Cc1cc(C)c(C#N)c(OCC(=O)c2ccc(Br)cc2)n1 4.61 µM
Cc1ccc(Cc2c(-c3ccco3)nc3c4ccccc4ccn23)cc1 8.2 µM
O=C(CSc1ccc(-c2ccco2)nn1)N1CCCCC1 1.84 µM
Oc1ccccc1-n1nc2ccc3nonc3c2n1 11.6 µM
Cc1ccc(NC(=O)CC2S/C(=N/N=C/c3ccco3)NC2=O)cc1Cl (stereo not drawn) 1.03 µM
O=C(Nc1cccnc1)C1(F)C(F)(F)C(F)(F)C(F)(F)C(F)(F)C1(F)F 14.6 µM
Clc1nc2sccn2c1/C=N/n1cnc2ccccc21 2.59 µM
O=C1c2ccccc2C(=O)c2c(Nc3ccc(CCO)cc3)ccc(O)c21 2.31 µM
Brc1ccc2nc(-c3ccco3)c(Cc3ccsc3)n2c1 20.6 µM
O=C1/C(=C\c2ccco2)NC(=S)N1c1ccccc1 3.66 µM
Clc1ccc2nc(-c3ccco3)c(Cc3ccccc3)n2c1 23.1 µM
O=C(Nc1nc2c(ccc3ccccc32)s1)c1ccco1 1.16 µM
C1=C(c2ccc(-c3ccccc3)cc2)Nc2ncnn2C1c1ccco1 (stereo not drawn) 6.51 µM
Cc1ccc(/C=C/C(=O)Nc2ccc([N+](=O)[O-])c(NC(=O)/C=C/c3ccc(C)o3)c2)o1 8.2 µM
Cc1nc([N+](=O)[O-])c(Br)n1Cc1ccccc1 20.6 µM
COc1cccc(-c2nc(-c3ccccc3)no2)c1 2.91 µM
COc1cccc(NC(=O)c2nc(SC)ncc2Cl)c1 2.91 µM
O=C(Nc1ccccn1)c1ccc(Cl)c([N+](=O)[O-])c1 18.4 µM
c1ccc(N=Nc2cn[nH]c2-c2ccco2)cc1 9.2 µM
CS(=O)(=O)Nc1ccc(C(=O)Nc2cccc([N+](=O)[O-])c2)cc1 7.31 µM
C#CCSc1nnc(-c2sc3ccccc3c2Cl)o1 2.59 µM
C/C(=N\NC(=O)c1cccc(S(=O)(=O)N2CCCC2)c1)c1ccco1 2.31 µM
N/C(=N\OC(=O)c1ccco1)c1cccc(Br)c1 20.6 µM
Cc1cccc(N=C/C(C(=O)C(F)(F)F)=C(\O)c2ccco2)c1 20.6 µM
CC(=O)N1CCc2c(sc(NC(=O)CCS(=O)(=O)c3ccccc3)c2C#N)C1 18.4 µM
Cc1cc(=O)oc2c(C(=O)/C=C/c3ccccc3)c(O)ccc12 2.59 µM
Cc1nc2nc(-c3ccccc3)nn2c(C)c1Cl 4.11 µM
O=c1oc2ccccc2nc1/C=C(\O)c1ccc(Br)cc1 20.6 µM
COC(=O)c1sccc1NC(=O)c1cccc(OC)c1 7.31 µM
Nc1ccc2c(c1)Cc1c(F)cccc1-2 18.4 µM
COCCn1c(C(F)(F)F)ccc(NC(=O)c2ccccc2)c1=O 2.31 µM
Nc1ccc(S(=O)(=O)Nc2nccc(/C=C/c3cccc(Br)c3)n2)cc1 3.26 µM
c1ccc(-c2cnc(-c3ccccc3)nn2)cc1 13 µM
N#C/C(=C\c1cccc([N+](=O)[O-])c1)c1ccccn1 4.61 µM
CC(=O)Nc1ccc(N=Nc2ccccc2)cc1[N+](=O)[O-] 3.66 µM
COc1c(C(=O)Nc2nnc(C3CC3)s2)csc1Cl 8.2 µM
CC(/C=N/n1c(-c2ccncc2)n[nH]c1=S)=C\c1ccco1 2.59 µM
COc1cc(/C=N/Nc2ccccn2)cc(OC)c1O 5.8 µM
Oc1c(-c2cc(-c3ccco3)[nH]n2)ccc2ccccc12 2.31 µM

Potency, inactive:
N/C(=N\OC(=O)c1cccc2ccccc12)c1cccnc1
O=[N+]([O-])c1cccc(-c2cn(-c3ccccc3)c(=S)[nH]2)c1
Cc1sc(NC(=O)c2ccco2)c(CN2CCCCC2)c1C
Cc1ccc(Sc2cnn(-c3ccccc3)c(=O)c2Cl)cc1
Cn1c(CC2C(=O)Nc3ccc(Br)cc32)nc2ccccc2c1=O (stereo not drawn)
